p53 reactivation = qHTS assay for re-activators of p53 using a Luc reporter; Potency, µM (doses to about 92.2 µM), for the others: at the top dose activity change, positive = activation, usual class: activators; H1299 p53-A138V BP100-luciferase reporter, luminescence, 24 h; 0.063% of 320,000 active; further: % of control where 0% means no effect; nearly all actives have a fitted effect of over 45% in size
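p53-null H1299 cells stably carrying temperature-sensitive p53-A138V and a BP100-luciferase reporter were pinned with compounds (4-point, 1:5 series) and held 24 hrs at 37 deg C. Luminescence was read 10 min after detection reagent.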
SMN2 splice enh = qHTS Assay for Enhancers of SMN2 Splice Variant Expression; HEK293 SMN2-luciferase splicing reporter, luminescence, 30-36 h; Potency, µM (titrated, usually from 46.1 µM), for the others: at the top dose activity change, positive = activation, most hits filed as activators; 2.8% of 210,000 active; AID 1458, 2008; further: % of control where 0% means no effect; nearly all actives have a fitted effect of over 55% in size
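HEK293 cells carry an SMN2 […]–luciferase reporter in which exon 7 inclusion puts luciferase in frame. Cells were plated 10-12 h before compound addition, then incubated 30-36 h at 37C. ONE-Glo luminescence was read; sodium butyrate at 4.5 mM final served as control.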
Rab9 promoter act = qHTS Assay for Rab9 Promoter Activators | Huh7 Rab9 promoter-luciferase reporter, luminescence, 24 h | Potency, µM (titrated, usually from 9.22 µM), without a hit: at the highest dose activation, negative = inhibition, actives largely listed as activators | 2.8% of 320,000 active | AID 485297, 2010; further: % of control where 0% means no effect; nearly all actives have a fitted effect of over 60% in size
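Cell-based reporter: Huh7 stable for Rab9 promoter-driven luciferase, plated in reduced-serum medium with 10% FBS at 1500 cells/well, compound-treated 24 h at 37 °C, luminescence read after 10 min reagent.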
ELG1 genotoxic = qHTS screen for small molecules that induce genotoxicity in human embryonic kidney (HEK293T) cells expressing luciferase-tagged ELG1. AID 504466, 2011. Potency, µM (top dose mostly 46 µM), for the others: at the highest dose activity change, positive = activation, hits mostly activators. 1.3% of 330,000 active. HEK293T ELG1-luciferase reporter, luminescence, 16 h; further: % of control where 0% means no effect; nearly all actives have a fitted effect of over 60% in size
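After overnight (16 hr) compound treatment at 37 °C, ELG1-luciferase HEK293T cells were lysed with ONE-Glo; luminescence quantified 30 min later at room temperature.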
FLuc counter = qHTS profiling assay for firefly luciferase inhibitor/activator using purifed enzyme and Km concentrations of substrates (counterscreen for miR-21 project); 6.9% of 360,000 active; purified FLuc, Km substrates, luminescence inhibition; Luciferin 4-monooxygenase (Photinus pyralis), P08659; Potency, µM (top dose mostly 57.5 µM), without a hit: at the top dose activity change, negative = inhibition, hits mostly inhibitors; AID 588342, 2011;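 further: plate controls were vehicle for no effect and reference inhibitor for full effect; nearly all actives have a fitted effect of over 55% in size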
Target sequence (P08659 whole entry, looked up): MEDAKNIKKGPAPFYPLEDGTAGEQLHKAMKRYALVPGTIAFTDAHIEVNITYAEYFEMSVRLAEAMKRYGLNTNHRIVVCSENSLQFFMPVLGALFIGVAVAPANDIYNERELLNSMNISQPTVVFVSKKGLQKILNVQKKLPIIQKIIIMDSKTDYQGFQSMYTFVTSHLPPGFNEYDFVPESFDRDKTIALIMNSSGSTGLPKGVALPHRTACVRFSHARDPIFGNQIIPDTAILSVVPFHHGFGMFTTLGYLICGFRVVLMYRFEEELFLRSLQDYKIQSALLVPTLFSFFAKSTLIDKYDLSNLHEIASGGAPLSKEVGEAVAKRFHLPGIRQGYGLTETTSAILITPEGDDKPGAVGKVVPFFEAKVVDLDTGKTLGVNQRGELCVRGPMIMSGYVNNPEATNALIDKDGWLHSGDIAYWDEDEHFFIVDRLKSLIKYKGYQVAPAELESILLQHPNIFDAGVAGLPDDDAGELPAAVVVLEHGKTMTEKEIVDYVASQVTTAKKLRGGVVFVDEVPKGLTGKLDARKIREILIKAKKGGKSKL
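Biochemical qHTS of compounds, final roughly 60 µM downward over six points, against 10 nM purified firefly luciferase using Km concentrations of substrates (10 uM D-luciferin, 10 uM ATP) in Tris acetate pH 7.5 buffer; luminescence output.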
NPC1 prom act = qHTS Assay for NPC1 Promoter Activators; Huh7 NPC1 promoter luciferase reporter, 24 h; 2.4% of 320,000 active; AID 485313, 2010; Potency, µM (doses to about 9.22 µM), for the others: top-dose activation, most hits filed as activators; further: % of control where 0% means no effect; nearly all actives have a fitted effect of over 60% in size
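Huh7 cells stably carrying NPC1 promoter–luciferase, plated in Opti-MEM with 10% FBS for 2 h, were exposed to compound in DMSO for 24 h at 37 °C; luciferase reagent was added for 10 min and luminescence read.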
Numbers without * were called inactive; ? = inconclusive; . = not tested or not shown. Compounds with a hit are over-represented: about 7.3% of the library has one in this group of screens. The call rests on the fitted dose curve; in most records, active means well fitted curve in the direction sought with a large enough effect; inconclusive means small, poorly fitted or top-dose-only effect, or another doubt; inactive means no such curve, though single readings can be large; an effect the other way counts as inactive or inconclusive. Potency means the concentration at half of the fitted maximal effect.

SMILES	p53 reactivation	SMN2 splice enh	Rab9 promoter act	ELG1 genotoxic	FLuc counter	NPC1 prom act
O=S(=O)(c1ccccc1)c1nnn2c1nc(NCc1ccccc1)c1cc(Cl)ccc12	.	6%	.	.	2%	.
CC(C)CNS(=O)(=O)c1cc(C(=O)OCC(=O)c2ccc3c(c2)OCCO3)c(Cl)cc1Cl	0%	-8%	-14%	4%	12µM*	-1%
O=c1c2ccccc2nc2sc(Nc3ccc(F)cc3)nn12	?	.	?	10µM*	?	2µM*
COc1ccc(NC(=O)Nc2ccc(C)cc2OC(F)F)cc1OC	1%	-44%	-1%	-6%	-1%	-5%
O=S(=O)(Nc1nc2ccccc2nc1Nc1ccc(N2CCOCC2)cc1)c1cc(Cl)ccc1Cl	-5%	-72%	-8%	-4%	15µM*	-5%
Oc1ccc(-c2csc(-c3ccccc3)n2)cc1O	?	?	-1%	?	15µM*	18%
CC(=O)NC(CCS(C)(=O)=O)C(=O)N1CCc2ccccc21 (centres undefined)	10%	-3%	-4%	-6%	-1%	0%
Cc1ccc(NC(=O)N/C=C/c2ccco2)c(C)c1	3%	10%	-1%	4%	?	1%
CCc1ccc(/C=C/C(=O)c2ccc(N3CCOCC3)cc2)cc1	?	-31%	-1%	2%	1.5µM*	1%
CCN(CC)CCCNC(=O)c1cc(-c2ccc(Cl)cc2)on1	?	-10%	6%	2%	2%	15%
CCOc1ccc(-n2c(=O)c3c4c(sc3n(Cc3cccc(Cl)c3)c2=O)CCCC4)cc1	.	6%	.	.	-1%	.
COc1ccc(-c2cc3ccc(O)c(CN4CCC(C)CC4)c3oc2=O)cc1	.	.	.	.	-4%	.
O=C(Nc1ccc2c(c1)OCO2)N1CCOCC1	17%	.	19%	25%	-13%	4%
COc1cccc(N2CC(C(=O)Nc3nnc(SCC(=O)Nc4ccc(NC(C)=O)cc4)s3)CC2=O)c1 (centres undefined)	-4%	.	-1%	2%	-16%	0%
Cc1ccc(NC(=O)C(=O)N2CCCC2)cc1Cl	?	10µM*	2.8µM*	?	2.1µM*	3.2µM*
CCCOc1ccc(Oc2nc(NCC(C)C)nc(N(C)C)n2)nn1	.	-10%	.	.	5%	.
COc1cccc(NC(=O)CN(C)C(=O)c2ccc(Cl)c(S(=O)(=O)N3CCCCCC3)c2)c1	-10%	.	-3%	-8%	-16%	4%
CC1=Nn2c(nc3sc4c(c3c2=O)CCCC4)SC1	18%	10µM*	?	?	21µM*	25%
Cc1ccc(NS(=O)(=O)c2ccc(-n3cccn3)cc2)nc1	5%	.	3%	-1%	2%	-18%
O=C(/C=C/N1CCOCC1)c1cc2ccccc2o1	?	11µM*	4µM*	?	9.5µM*	3.5µM*
O=C(O)c1cc(N/N=C/C=C/c2ccccc2)ccc1Cl	-7%	10µM*	0.35µM*	9.2µM*	7.6µM*	0.4µM*
CC(=O)c1ccc(NC(=O)c2cccs2)cc1	?	10µM*	2.2µM*	16µM*	15µM*	2.8µM*
O=C1NC(=S)S/C1=C/c1ccc(OC(=O)c2ccco2)cc1	23%	.	?	1%	7.6µM*	19%
COc1cccc(NC(=O)CN(C)C(=O)c2ccccc2-c2nc3ccccc3s2)c1	-4%	.	-4%	-1%	-1%	4%
O=C(COc1ccccc1)Nc1cccc(-c2ccc(N3CCOCC3)nn2)c1	?	.	1.3µM*	2.3µM*	1.9µM*	1.8µM*

Screening data from PubChem BioAssay.
